Drawing on PubChem BioAssay AID2685 (National Center for Advancing Translational Sciences (NCATS), 2010), this text covers Potency, cell number change and lipid storage change, negative = inhibition for 56 molecules.

Each structure is given as a SMILES string. The campaign covered roughly 320,000 compounds. About 2,100 (0.66%) were called active. Another 53% or so got no clear call; they are omitted. Calls come from the whole dose curve; as a rule, active = well fitted inhibition curve with a large enough effect in the signal ratio, with a control signal flat (not every such curve was filed as active); inconclusive = small, poorly fitted or top-dose-only effect, or effect the other way, or a change in a side signal; inactive = flat fitted curve, though single readings scatter; the % refers to the signal ratio. The entries come from a sample that favours actives as a whole.
Potency is the fitted concentration of half-maximal effect.

The test in a line: qHTS Assay for Lipid Storage Modulators in Drosophila S3 Cells.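 For cell number change: cells counted by Cell Tracker Red CMTPX staining in the red channel.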 For lipid storage change, negative = inhibition: % is set by controls: 0 for no effect and ±100 for the full control effect. Conditions: BODIPY lipid droplet fluorescence, 18-24 h, cells fed with added oleic acid; cell number change: measured here: cell count max response; series mostly up to 46.1 µM. The text has this: NIH Molecular Libraries Probe Production Centers Network [MLPCN] NIH Chemical Genomics Center [NCGC] MLPCN Grant: 1 R03 MH085686-01 Assay Submitter (PI): Beller, Mathias; Max-Planck-Institut fur Biophysikalische Chemie NCGC Assay Overview: Storing lipids as a reservoir for energy or the anabolism of elementary metabolites is a common feature of probably all cells and is conserved from bacteria to humans. The universal cellular lipid storage organelle is the so-called lipid storage droplet (LD). Although ubiquitous, LDs share a simple structure composed of a hydrophobic core that harbors the storage lipids, which is shielded by a droplet-specific phospholipid monolayer to which proteins are attached. The current model of LD biogenesis involves an incorporation of the lipid core into the membrane leaflets of the endoplasmic reticulum (ER) followed by a subsequent budding-like maturation of a LD, which ultimately pinches off. Once released, LD volume can increase by localized lipogenesis or fusion of existing droplet. Storage lipids are re-mobilized enzymatically by lipase activity. Lipase regulation in the adipocyte is heavily studied and involves multiple components including catecholamine signaling, the LD-associated proteins Perilipin and comparative gene identification (CGI-58) and at least two lipases named hormone sensitive lipase (HSL) and adipocyte triglyceride lipase (ATGL). LD regulation outside of the adipocyte is poorly understood and only few components are known. However, there is an urgent need to learn more about ectopic fat depots as mislocalized storage of lipids, for example in the liver or muscle, is an eminent health problem associated with insulin resistance or the metabolic syndrome. We developed a laser-scanning cytometer assay to enable 1,536-well screening and combined the results of the small molecules screen with an RNAi database based on lipid storage.
Triacsin C (Sigma-Aldrich T-4540), an inhibitor of long-chain fatty acyl CoA synthetase that blocks synthesis of triglycerides, was used as a positive control for lipid under-storage. A total of 23 nL of compound solution of different concentrations were transferred to the assay plates using a Kalypsys pin tool equipped with a 1,536-pin array containing 10-nL slotted pins (FP1S10, 0.457-mm diameter, 50.8 mm long; V&P Scientific). One microliter of oleic acid (400 uM) was added, and the plate was lidded with stainless steel rubber gasket lined lids containing pinholes. […] Fluorescence was detected by excitation of the fluorophores with a 488-nm laser on an Acumen Explorer (TTP Lab Tech). The total intensity in channel 2 (500-530 nm) reflected lipid droplet accumulation. Cells were detected using channel 3 (575-640 nm) with 5-um width and 100-um depth filters. The ratio of the number of objects in PMT channel 2 over the number of objects in PMT channel 3 was also calculated. Percent activity was computed relative to an internal control (100% inhibited lipid droplet deposition due to the presence of 20 uM Triacsin C), which was added to 32 wells/plate.
(qHTS replaces the single test concentration by a dilution series.)
On to `CCOc1ccc(C2c3[nH]c4ccccc4c3C[C@H]3C(=O)N(C4CC4)CC(=O)N23)cc1OC` (some centres not stated), for which the Potency entry was “inactive” and the cell number change was determined as 5.07%.
The like results for `O=C1CCCN1CCC12CC3CC(CC(C3)C1)C2` were, in that order, “inactive” and -8.85%.
With `CCS(=O)(=O)N1CCN(C(=O)c2cccc3ccccc23)CC1`, the Potency entry is “inactive” and the cell number change is 17.9%.
On to `O=C(NC1CCCC1)C(c1ccncc1)N(C(=O)Cc1cccs1)c1ccc(F)cc1` (configuration not stated), for which the Potency is 29.1 µM (active) and the cell number change is 3.33%.
For `CC(=O)c1cccc(NC(=O)N2CCCCCC2)c1` the same measures were “inactive” and -8.42%.
On to `CCOC(=O)[C@H]1[C@H]2COc3ccc(OC)cc3[C@@H]2N2C(=O)c3cc(F)c(F)cc3NC(=O)[C@@]12C`, for which the Potency entry was “inactive” and the cell number change was 10.2%.
The like results for `Clc1ccc(CNC2CCCC2)c(Cl)c1` were, in that order, “inactive” and -13.9%.
The like results for `Cc1ccc(/C=N/NC(=O)c2nnn(-c3nonc3N)c2-c2ccccc2)o1` were, in that order, “inactive” and 4.2%.
The like results for `CC(NC(=O)c1ccccc1NC(=O)CN1CCN(c2ccccc2O)CC1)c1ccccc1` (configuration not stated) were, in that order, 8.2 µM (active) and 14.4%.
Regarding `COc1ccc(-c2cc3cc(C(=O)O)ccn3c2C(=O)c2ccccc2)cc1`, the Potency entry was “inactive” and the cell number change is 2.31%.
For `O=C(CSCc1ccc(F)cc1)Nc1ccc(F)cc1` the same measures were “inactive” and 14.6%.
For `CCOc1ccc(-c2cc(CCCC(=O)NCc3ccco3)no2)cc1` the same measures were “inactive” and 7.38%.
For `COc1cccc(CNC(=O)CN(C)S(=O)(=O)c2ccc3c(c2)c(=O)n(C)c(=O)n3C)c1` the same measures were “inactive” and -15.3%.
Consider `COc1ccc(OC)c(CN2CCN(C(=O)c3ccc(S(=O)(=O)Nc4ccccc4F)cc3)CC2)c1`, for which the Potency is 13 µM (active) and the cell number change is -20.6%.
For `CN1C(C(=O)NCc2ccccc2)CC2Cn3c(nc4cc(Cl)c(Cl)cc43)C21` (configuration not stated) the same measures were “inactive” and 23.6%.
Turning to `Cc1ccc(NC(=O)C2CCN(S(C)(=O)=O)CC2)cc1C`, the Potency was 6.51 µM (active).
As for `CN1CCN(C(=O)c2ccc(Oc3ccc([N+](=O)[O-])cc3)cc2)CC1`, the Potency result was “inactive”.
For `COc1cccc(NC(=O)c2oc3ccc(S(=O)(=O)N4CCOCC4)cc3c2C)c1`, the Potency result is “inactive” and the cell number change amounted to 4.15%.
The like results for `O=C(Cc1cccs1)N(Cc1ccco1)C1(C(=O)NC2CCCC2)CCCCC1` were, in that order, 3.66 µM (active) and -17%.
Regarding `CCc1ccc(NC(=O)CN(N=Nc2nonc2C)c2nonc2C)cc1`, the Potency result was “inactive”.
In the case of `N#CCCN(C(=O)COc1ccc(C#N)cc1)c1ccc(F)cc1`, the Potency result is “inactive” and the cell number change came to 6.15%.
The like results for `Cc1ccc(S(=O)(=O)CC(=O)Nc2nc(C(C)(C)C)cs2)cc1` were, in that order, “inactive” and 18.4%.
For `COc1cccc(/C=C2\SC(=S)N(c3cccnc3)C2=O)c1OC` the same measures were “inactive” and 12.9%.
For `CC(C(=O)NCC1(c2ccccc2)CCCC1)N1CCOCC1` (configuration not stated) the same measures were “inactive” and 9.07%.
Turning to `Cc1ccc(Cl)c(OCCCCN(C)Cc2ccccc2)c1`, the Potency entry is “inactive” and the cell number change worked out at -11.3%.
For `Cc1cc(NC(=O)c2ccccc2F)on1` the same measures were “inactive” and -0.938%.
For `CCN(CC)CCNC(=O)c1ccccc1C(=O)c1ncc[nH]1` the same measures were “inactive” and -16.6%.
Turning to `C/C(CC(=O)Nc1cccc(C(F)(F)F)c1)=N\NC(=O)c1ccncc1`, the Potency was 4.61 µM (active) and the cell number change was -7.89%.
For `COC(=O)C1(C)NC(c2ccc(O)cc2)C2C(=O)N(c3ccc(C)cc3)C(=O)C21` (configuration not stated) the same measures were “inactive” and -4.99%.
The like results for `Cc1c(C(=O)N(C)Cc2ccccc2)oc2ccc(S(=O)(=O)N3CCCC3)cc12` were, in that order, “inactive” and -25.2%.
With `COc1ccc(C)cc1NS(=O)(=O)c1ccc2c(c1)N(C(C)=O)CCO2`, the Potency entry was “inactive” and the cell number change was found to be 6.45%.
The like results for `O=C(OCC(=O)N1CCN(c2ccccc2)CC1)c1ccco1` were, in that order, 23.1 µM (active) and -17.5%.
The like results for `Cc1cccc(C(CC(=O)N2CCCCC2)c2ccccc2)c1O` (configuration not stated) were, in that order, “inactive” and -18.8%.
`C=CCNC(=S)N1CC2(C)CN(C(=S)NCC=C)CC(C)(C1)C2=O`: the Potency entry was “inactive” and the cell number change was 9.2%.
Regarding `C(=N\n1cnnc1)/c1ccc2c(c1)OCO2`, the cell number change was found to be 14.5% and the lipid storage change, negative = inhibition was 3.76% [at 9.22 µM] (inactive).
`CCc1cccc(NS(=O)(=O)c2ccc(-n3cccn3)cc2)c1`: the Potency entry is “inactive” and the cell number change stood at 18.7%.
In the case of `CCCN1CCc2c(sc(NC(=O)c3ccc(S(=O)(=O)N(C)c4ccccc4)cc3)c2C(N)=O)C1`, the Potency was 13 µM (active) and the cell number change is -20.7%.
The like results for `O=C(NCc1ccncc1)C1CCN(S(=O)(=O)c2ccc(F)cc2)CC1` were, in that order, “inactive” and 1.32%.
For `Nc1ccc(S(=O)(=O)c2ccc(N)c(N)c2)cc1` the same measures were “inactive” and 15.7%.
The like results for `C(C#CCCCCCCCCC[n+]1ccccc1)#CCCCCCCCCC[n+]1ccccc1` were, in that order, 13 µM (active) and 2.42%.
As to `Cc1ccc(C2(c3noc(CN4C[C@@H](C)O[C@@H](C)C4)n3)CCCC2)cc1`, the Potency entry was “inactive” and the cell number change was found to be -4.24%.
The like results for `Cc1cc(=O)oc2cc(OCC(=O)OCC(=O)N(C)C3CCS(=O)(=O)C3)ccc12` (configuration not stated) were, in that order, “inactive” and 7.81%.
The like results for `Cc1ccc(C(=O)NCc2ccco2)cc1S(=O)(=O)N1CCCC1` were, in that order, “inactive” and 15%.
For `Cc1ccc(-c2cc(C(F)F)n3ncc(C(=O)N4CCc5ccccc5C4)c3n2)cc1` the same measures were “inactive” and 3.7%.
As for `CCN1c2ccc(S(=O)(=O)N3CCOCC3)cc2N(Cc2ccc(OC)cc2)C1C` (configuration not stated), the Potency entry was “inactive” and the cell number change was 13.6%.
For `O=C(CCNC(=O)N1CC(=O)Nc2ccccc21)Nc1ccc(Br)cc1F` the same measures were “inactive” and -22.5%.
As for `O=C(CCNS(=O)(=O)c1ccccc1F)N1CCN(Cc2ccccc2)CC1`, the Potency entry is “inactive”.
As for `O=C(O)c1c(Cl)nc2ccccn12`, the Potency was 4.61 µM (active) and the cell number change is -7.31%.
The like results for `CCOc1ccc(CNC2CCCCCCC2)cc1OC` were, in that order, “inactive” and -6.56%.
Take `CC1Sc2ccc(S(=O)(=O)NCCc3ccc(Cl)cc3)cc2NC1=O` (configuration not stated): the Potency result was “inactive”.
As to `CC(=O)Nc1ccc(S(=O)(=O)N2CCN(CC3CC4C=CC3C4)CC2)cc1` (configuration not stated), the Potency entry was “inactive” and the cell number change was 5.59%.
For `CC(=O)Nc1ccc(S(=O)(=O)Nc2nc3ccc(C)cc3s2)cc1` the same measures were “inactive” and 6.47%.
For `S=C(NCC1CCCO1)Nc1ccccc1` (configuration not stated) the same measures were “inactive” and -0.626%.
The like results for `CCN(C(=O)CCNC(=O)Cn1cnc2ccccc2c1=O)c1ccccc1F` were, in that order, “inactive” and -0.794%.
As for `O=C(CN1CCN(S(=O)(=O)c2ccccc2)CC1)NC1CC1`, the Potency result is “inactive” and the cell number change was determined as -0.697%.
With `C/C(CC(=O)Nc1ccc2c(c1)OCCO2)=N\NC(=O)c1ccccc1F`, the Potency result was “inactive” and the cell number change was 8.06%.
